This is part of a sample that, as a whole, favours compounds with a hit. Of some 83,000 tested, about 20% had one in any assay.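 Results are percent growth after 48 hours of single-concentration exposure. 100 means growth as in untreated cells, lower positive values show inhibition; negative values down to -100 show cell death.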 Activity calls are given as the source filed them. How the source made its calls: active means growth percent below 10; inactive means the rest.
What was measured:
Test in all cases: NCI-60 one-dose screen, 48 h (100 = growth as untreated, 0 = no growth, -100 = all killed)
Details in all cases: 10 µM
SK-MEL-2 melanoma = system: SK-MEL-2 melanoma
EKVX NSCLC = system: EKVX NSCLC
SN12C renal = system: SN12C renal
UO-31 renal = system: UO-31 renal
TK-10 renal = system: TK-10 renal
ACHN renal = system: ACHN renal
CAKI-1 renal = system: CAKI-1 renal
A498 renal = system: A498 renal
MOLT-4 leukemia = system: MOLT-4 leukemia
CCRF-CEM leukemia = system: CCRF-CEM leukemia

Measured: growth

O=C(NCc1cn(Cc2cccc(Oc3ccccc3)c2)nn1)c1cccnc1Nc1ccccc1
inactive: SK-MEL-2 melanoma 55.1% | EKVX NSCLC 58.7% | SN12C renal 50.2% | UO-31 renal 54.4% | TK-10 renal 85.2% | ACHN renal 54.5% | CAKI-1 renal 48.1% | A498 renal 19.7% | MOLT-4 leukemia 38%

O=C(N/N=C/c1ccccc1O)c1ccccc1
inactive: EKVX NSCLC 21.7% | SN12C renal 47.2% | UO-31 renal 12.2% | TK-10 renal 46% | ACHN renal 13% | A498 renal 71.4% | MOLT-4 leukemia 14.7%
active: SK-MEL-2 melanoma -3.08% | CAKI-1 renal 7.12% | CCRF-CEM leukemia -28.1%

O=C1/C(=C/c2cccs2)CCC/C1=C\c1cccs1
inactive: SK-MEL-2 melanoma 95.8% | EKVX NSCLC 74% | SN12C renal 103% | UO-31 renal 75.9% | TK-10 renal 78.2% | ACHN renal 101% | CAKI-1 renal 87.4% | A498 renal 74.8% | CCRF-CEM leukemia 80.9% | MOLT-4 leukemia 89.1%

CCCCCN(CCCCC)C(C)C(O)c1ccc2cc(Cl)c3ccccc3c2c1 (stereo not drawn)
inactive: SK-MEL-2 melanoma 87% | EKVX NSCLC 102% | SN12C renal 89.6% | UO-31 renal 70.6% | TK-10 renal 94.8% | ACHN renal 102% | CAKI-1 renal 87.4% | A498 renal 83.1% | CCRF-CEM leukemia 92.2% | MOLT-4 leukemia 98.6%

O=C(COc1ccc(Cl)cc1Cl)Oc1coc(CSc2nc3ccccc3s2)cc1=O
inactive: SK-MEL-2 melanoma 94.5% | EKVX NSCLC 106% | SN12C renal 92.3% | TK-10 renal 107% | ACHN renal 101% | CAKI-1 renal 101% | CCRF-CEM leukemia 88.7% | MOLT-4 leukemia 86.4%
active: A498 renal -21.3%

CCOC(=O)C(CCC1=NC(C)(C)CC(C)O1)C(=O)OCC (stereo not drawn)
active: ACHN renal 6.26%
inactive: SK-MEL-2 melanoma 34.1% | EKVX NSCLC 107% | SN12C renal 95.7% | UO-31 renal 77.5% | TK-10 renal 101% | CCRF-CEM leukemia 111% | MOLT-4 leukemia 68.8%

CCOc1nc(-c2ccccc2)cc2c(O)c(C(=O)N/N=C/c3ccc(OC)cc3)[nH]c(=O)c12
inactive: SK-MEL-2 melanoma 98.5% | EKVX NSCLC 99.7% | SN12C renal 114% | UO-31 renal 66.8% | TK-10 renal 120% | ACHN renal 100% | A498 renal 132% | CCRF-CEM leukemia 91.8% | MOLT-4 leukemia 63%

O=[N+]([O-])c1ccc(-c2nc(-c3ccccc3)c(-c3ccccc3)n2-c2ccccc2)cc1
inactive: EKVX NSCLC 34.8% | SN12C renal 43.6% | ACHN renal 19% | CAKI-1 renal 48.1% | A498 renal 41.3%
active: SK-MEL-2 melanoma -38.1% | UO-31 renal -6.05% | CCRF-CEM leukemia 1.03% | MOLT-4 leukemia -44.6%

CCOC(=O)c1sc(NC(=O)c2cc(OC)c(OC)c(OC)c2)nc1C
inactive: SK-MEL-2 melanoma 30.8% | EKVX NSCLC 99.8% | SN12C renal 92.6% | UO-31 renal 75.7% | ACHN renal 105% | CAKI-1 renal 116% | A498 renal 88.8% | CCRF-CEM leukemia 88.3% | MOLT-4 leukemia 87.6%

COc1ccc2nc(NC(=O)Nc3c(F)cccc3F)sc2c1
inactive: SK-MEL-2 melanoma 114% | EKVX NSCLC 102% | UO-31 renal 102% | TK-10 renal 84.8% | ACHN renal 106% | CAKI-1 renal 104% | A498 renal 87.9% | CCRF-CEM leukemia 96.1% | MOLT-4 leukemia 98.3%

C/C(=N/NC(=O)c1sc(=S)n(C)c1N)c1cc2cc(Cl)ccc2o1
inactive: SK-MEL-2 melanoma 98.9% | EKVX NSCLC 98.5% | SN12C renal 90.8% | TK-10 renal 101% | ACHN renal 96% | CAKI-1 renal 117% | CCRF-CEM leukemia 81.8% | MOLT-4 leukemia 76.5%
active: A498 renal -3.76%

CNC(=O)c1cc(Oc2ccc(NC(=O)Nc3ccc(Cl)c(C(C)(C)C)c3)c(F)c2)ccn1
inactive: SK-MEL-2 melanoma 44.2% | EKVX NSCLC 29.9% | UO-31 renal 41.6% | TK-10 renal 54.8% | ACHN renal 31.5% | CAKI-1 renal 54.4% | A498 renal 53.4% | CCRF-CEM leukemia 40.6% | MOLT-4 leukemia 36.6%

N#CN1CC[C@H](C(=O)Nc2ncc(-c3ccncc3)s2)C1
inactive: CAKI-1 renal 10%
active: SK-MEL-2 melanoma -36.1% | EKVX NSCLC 1.46% | UO-31 renal 8.4% | TK-10 renal -24.9% | ACHN renal 6.59% | A498 renal -49.4% | CCRF-CEM leukemia 7.15% | MOLT-4 leukemia -20.4%

CC(=O)Nc1nc(C)c(C(=O)N/N=C/c2cccn2C)s1
inactive: SK-MEL-2 melanoma 43.6% | EKVX NSCLC 103% | SN12C renal 94.5% | UO-31 renal 93.7% | ACHN renal 107% | CAKI-1 renal 111% | A498 renal 89.6% | CCRF-CEM leukemia 98.8% | MOLT-4 leukemia 100%

From PubChem BioAssay (NCI)
